According to PubChem BioAssay (NCATS):
Several values for one entry are separate records, joined by “and”; a condition that tells them apart may be missing. Identical values can stand only once. Results filed as inconclusive are left out. Activity calls are given as the source filed them. Unless noted, the call rests on the fitted dose curve; in most records, active means well fitted curve in the direction sought with a large enough effect; inconclusive means small, poorly fitted or top-dose-only effect, or another doubt; inactive means no such curve, though single readings can be large; an effect the other way counts as inactive or inconclusive.

Experiments:
[1] = Cell Viability - Jurkat (AID 426;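 active means dose-dependent loss of cell ATP signal giving a full or clear fitted curve, ranked by lower potency value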;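 further: potency means the concentration at half of the fitted maximal effect; cells exposed to compound for 40 hours at 37 °C before ATP read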); settings: qHTS
How it was run: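 Luminescent ATP read-out (CellTiter-Glo, 20 min at room temperature) after 40 hr compound exposure at 37 °C of Jurkat E6-1 cells, 5000/well. Decreased ATP taken as cytotoxicity; AC50 from standard Hill equation.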

[2] = Cell Viability - HUV-EC-C (AID 542); settings: HUV-EC-C endothelial cell viability, qHTS; series mostly up to 92.2 µM;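 further: cells exposed to compound for 40 hours; on the % scale 0 is the no-effect control and ±100 the full control effect; nearly all actives have a fitted effect of over 35% in size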
How it was run: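 Luminescent ATP read-out (CellTiter-Glo, 20 min room temperature) after 40 hr compound treatment of HUV-EC-C cells at 37 °C. Concentration-response data fitted with the standard Hill equation to give AC50; tamoxifen and doxorubicin served as positive controls.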

[3] = MultiTox-Fluor Cytotoxicity Assay - LYMP1-001 - Live Cells (AID 947); settings: LYMP1-001 lymphoblastoid cells, live-cell protease fluorescence viability; series mostly up to 92.2 µM;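 further: 0% = DMSO only and full inhibition = tetraoctylammonium bromide control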
[4] = Cell Viability - LYMP2-003 (AID 965); settings: LYMP2-003 lymphoblastoid cell viability; series mostly up to 92.2 µM;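 further: cells exposed to compounds for 24 h before reading; 0% = DMSO only and full effect = 92 µM tetraoctylammonium bromide; nearly all actives have a fitted effect of over 50% in size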
How it was run: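 CellTiter-Glo luminescence quantified ATP loss after 24 h compound treatment of LYMP2-003 lymphoblastoid cells at 37 C. Titration series were fitted with the standard Hill equation to give AC50.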

[5] = Cell Viability - LYMP2-005 (AID 967); settings: LYMP2-005 lymphoblastoid cell viability; series mostly up to 92.2 µM;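 further: plate controls were DMSO only for no effect and 92 µM tetraoctylammonium bromide control for full effect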
How it was run: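 LYMP2-005 human lymphoblastoid cells (2500/well) were treated with compounds for 24 h at 37 C. Intracellular ATP was then measured by CellTiter-Glo luminescence after 30 min at room temperature. AC50 values came from Hill-equation fits of qHTS concentration-response data.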

[6] = Cell Viability - LYMP2-009 (AID 968); settings: LYMP2-009 lymphoblastoid cell viability; series mostly up to 92.2 µM;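 further: 0% = DMSO alone and the full-kill end = tetraoctylammonium bromide at 92 µM; nearly all actives have a fitted effect of over 55% in size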
[7] = Cell Viability - LYMP2-013 (AID 970); settings: LYMP2-013 lymphoblastoid cells viability; series mostly up to 92.2 µM;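 further: 0% = DMSO only and full inhibition = tetraoctylammonium bromide control; nearly all actives have a fitted effect of over 55% in size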
How it was run: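 CellTiter-Glo luminescence (cellular ATP) read after 30 min at RT. Cells: human lymphoblastoid line, 2500/well, 24 hr compound exposure at 37 C. Tetraoctylammonium bromide positive control; AC50 via standard Hill fit of qHTS titrations.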

[8] = Cell Viability - LYMP2-002 (AID 977); settings: LYMP2-002 lymphoblastoid cell viability, qHTS; series mostly up to 92.2 µM;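 further: plate controls were DMSO only for no effect and 92 µM tetraoctylammonium bromide for full effect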
How it was run: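 In this qHTS viability screen, 2500 human lymphoblastoid cells per well receive compound for 24 hr at 37 C, and luciferase-based ATP luminescence gives the viability signal. Tetraoctylammonium bromide serves as positive control.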

[9] = Cell Viability - LYMP2-008 (AID 980); settings: LYMP2-008 lymphoblastoid cell viability, qHTS; series mostly up to 92.2 µM; further: on the % scale 0 is the no-effect control and ±100 the full control effect; nearly all actives have a fitted effect of over 60% in size
How it was run: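 Luminescent ATP read-out (CellTiter-Glo, 30 min RT) after 24 hr compound exposure at 37 C of human lymphoblastoid cells in complete medium. Decrease in ATP taken as cytotoxicity; AC50 derived by standard Hill fit of qHTS concentration-response data.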

[10] = Cell Viability - LYMP2-024 (AID 988); settings: LYMP2-024 lymphoblastoid cell viability; series mostly up to 92.2 µM;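 further: plate controls were DMSO only for no effect and 92 µM tetraoctylammonium bromide for full effect; nearly all actives have a fitted effect of over 60% in size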
How it was run: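 ATP-based luminescence (CellTiter-Glo, 30 min RT) after 24 h compound exposure at 37 C of 2500 lymphoblastoid cells/well; decrease in ATP taken as cytotoxicity. qHTS concentration-response fitted to standard Hill equation for AC50.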

[11] = Cell Viability - LYMP2-026 (AID 989); settings: LYMP2-026 lymphoblastoid cell viability, qHTS; series mostly up to 92.2 µM; further: on the % scale 0 is the no-effect control and ±100 the full control effect; nearly all actives have a fitted effect of over 50% in size
How it was run: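 qHTS cytotoxicity: 2500 cells/well, 5 hr 37 C, compound 24 hr 37 C, CellTiter-Glo 30 min RT, luminescence. Tetraoctylammonium bromide positive control. AC50 via standard Hill fit.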

[12] = biological target: Tumor necrosis factor (Homo sapiens) (UniProt P01375); assay: qHTS assay to identify small molecules that stimulate Tumor Necrosis Factor-alpha (TNF-alpha) secretion (AID 651757; active means well fitted curve in the direction sought with a large enough effect in the signal ratio; the % refers to the signal ratio; further: 0% is about no effect); settings: Human cells, HTRF 665/615 ratio; series mostly up to 92.2 µM
Chain of Tumor necrosis factor (Homo sapiens) (P01375 whole entry, looked up): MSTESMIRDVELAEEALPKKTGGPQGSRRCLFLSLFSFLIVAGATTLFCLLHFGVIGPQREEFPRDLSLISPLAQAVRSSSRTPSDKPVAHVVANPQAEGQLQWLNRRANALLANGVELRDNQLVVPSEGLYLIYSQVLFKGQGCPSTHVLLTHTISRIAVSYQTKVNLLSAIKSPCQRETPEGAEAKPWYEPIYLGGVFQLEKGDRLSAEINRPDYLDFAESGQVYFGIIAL
How it was run: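 THP-1 cells, 3000/well; compound 17 hrs, 37 C; add cryptate/XL665 anti-TNF-alpha antibody pair; 3 hr RT; TR-FRET (HTRF) read of secreted TNF-alpha. Quantitative HTS format.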

[13] = qHTS assay for small molecule agonists of the antioxidant response element (ARE) signaling pathway measured by Nrf2-dependant transcriptional activity (AID 720636; active means well fitted curve in the direction sought with a large enough effect in the repeat runs; an effect the other way counts as inactive or inconclusive;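 further: HepG2 cells with an ARE-driven luciferase reporter; % of control where 0% means no effect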); settings: ARE-luc HepG2, Nrf2 luciferase reporter, 16 h; series mostly up to 92.4 µM
How it was run: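 In HepG2 cells engineered with an Nrf2-responsive luciferase gene, ARE induction was quantified as luminescence after 16 hr compound treatment at 37 C.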

[14] = qHTS assay for small molecule activators of the human pregnane X receptor (PXR) signaling pathway (AID 720659; call rule not given here; further: 0% is about no effect); settings: DPX-2 HepG2 CYP3A4-luciferase, 24 h; series mostly up to 92.3 µM
[15] = Cellular Toxicity (caspase-3) Jurkat (AID 655); settings: Jurkat caspase-3 activation, luminescence; caspase-3 activation: at 92.2 µM (top of the series), DMSO = 0%, tamoxifen = 100%;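 further: cells exposed to compound for 16 h at 37 °C before reading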
How it was run: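 Luminescent Caspase-Glo 3/7 read-out (20 min, room temperature) after 16 h compound treatment at 37 C of 5000 Jurkat cells per well. AC50 derived by Hill-equation fitting, scaled between DMSO basal and 100 uM tamoxifen stimulation.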

[16] = Cell Viability - LYMP1-002 - Assay at 16 hr (AID 948); settings: LYMP1-002 lymphoblastoid cell viability; series mostly up to 92.2 µM;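 further: 0% = DMSO alone and full effect = 92 µM tetraoctylammonium bromide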
How it was run: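 ATP luminescence (CellTiter-Glo) was measured after 16 hr compound exposure at 37 C of 2500 lymphoblastoid LYMP1-002 cells per well. Concentration-response curves were fitted with the Hill equation to give AC50.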

[17] = MultiTox-Fluor Cytotoxicity Assay - LYMP1-003 - Dead Cells (AID 961); settings: LYMP1-003 lymphoblastoid cells, dead-cell protease fluorescence; series mostly up to 92.2 µM;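 further: 0% = DMSO and 100% = tetraoctylammonium bromide; nearly all actives have a fitted effect of over 70% in size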
How it was run: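 LYMP1-003 human lymphoblastoid cells (2500/well) exposed to compound 16 h at 37 C in complete medium; dead-cell protease read with bis-AAF-R110 fluorescence (Ex/Em 485/520) after 60 min at room temperature. Normalized to DMSO and 15 uM tetraoctylammonium bromide; AC50 from Hill fit.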

[18] = Cell Viability - LYMP2-011 (AID 969); settings: LYMP2-011 lymphoblastoid cells viability; series mostly up to 92.2 µM;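 further: cells exposed to compound for 24 hours; 0% = DMSO only and full inhibition = 92 µM tetraoctylammonium bromide; nearly all actives have a fitted effect of over 60% in size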
How it was run: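 Luminescent ATP read-out (CellTiter-Glo, 30 min RT) after 24 hr compound exposure at 37 C in human lymphoblastoid cells, 2500 cells/well. Decreasing ATP indicates cytotoxicity; AC50 from standard Hill fit.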

[19] = biological target: Nuclear receptor subfamily 1 group I member 2 (Rattus norvegicus) (UniProt Q9R1A7); assay: qHTS assay for small molecule activators of the rat pregnane X receptor (rPXR) signaling pathway (AID 651751; call rule not given here; further: 0% is about no effect); settings: rPXR reporter cells, luciferase (One-Glo), 24 h
Chain of Nuclear receptor subfamily 1 group I member 2 (Rattus norvegicus) (Q9R1A7 whole entry, looked up): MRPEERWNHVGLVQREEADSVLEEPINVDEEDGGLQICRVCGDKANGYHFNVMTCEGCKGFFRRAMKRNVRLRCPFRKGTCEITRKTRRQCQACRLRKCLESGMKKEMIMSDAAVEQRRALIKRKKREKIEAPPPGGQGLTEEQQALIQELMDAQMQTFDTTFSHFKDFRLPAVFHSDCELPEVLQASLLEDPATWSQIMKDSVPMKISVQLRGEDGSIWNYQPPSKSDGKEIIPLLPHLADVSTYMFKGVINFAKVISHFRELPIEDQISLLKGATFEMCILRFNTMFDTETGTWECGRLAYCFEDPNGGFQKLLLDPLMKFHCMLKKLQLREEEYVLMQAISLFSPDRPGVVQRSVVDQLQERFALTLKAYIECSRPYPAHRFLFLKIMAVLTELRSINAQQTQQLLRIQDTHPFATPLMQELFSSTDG

[20] = MultiTox-Fluor Cytotoxicity Assay - LYMP1-001 - Dead Cells (AID 946); settings: LYMP1-001 lymphoblastoid cells, dead-cell protease fluorescence; series mostly up to 92.2 µM;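 further: 0% = DMSO and 100% = tetraoctylammonium bromide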
How it was run: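 LYMP1-001 lymphoblastoid cells (2500/well) treated 16 h at 37 C. Dead-cell protease cleavage of bis-AAF-R110 read at Ex/Em 485/520. Normalized to DMSO and 15 uM tetraoctylammonium bromide; AC50 from Hill fits.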

FC(Cl)(Cl)Cl
inactive: Potency [1] > 92 µM | Potency [2] | outcome [3] | Potency [4] | Potency [5] | Potency [6] | Potency [7] | Potency [8] | Potency [9] | Potency [10] | Potency [11] | outcome [12] | Potency [13] | outcome [14]

N#CC(O)c1ccccc1 (centres undefined)
inactive: Potency [1] > 92 µM | Potency [2] | caspase-3 activation [15] 2.09% | outcome [3] | outcome [16] | Potency [17] | Potency [5] | Potency [6] | Potency [18] | Potency [7] | Potency [9] | Potency [10] | Potency [11] | max response [19] 0.679% | outcome [14]

CN(C)C(=O)Nc1cccc(C(F)(F)F)c1
inactive: Potency [1] > 92 µM | Potency [2] | caspase-3 activation [15] 2.52% | outcome [3] | outcome [16] | Potency [4] | Potency [5] | Potency [6] | Potency [18] | Potency [7] | Potency [8] | Potency [9] | Potency [10] | Potency [11] | outcome [12] | Potency [13] | max response [19] 16.9% and 5.91% | outcome [14]

OCCOCCO
inactive: Potency [1] > 92 µM | Potency [2] | outcome [3] | outcome [16] | Potency [4] | Potency [5] | Potency [6] | Potency [18] | Potency [8] | Potency [9] | Potency [10] | Potency [11] | outcome [12] | Potency [13] | max response [19] 3.46% | outcome [14]

C=C(Cl)CCl
inactive: Potency [1] > 92 µM | Potency [2] | caspase-3 activation [15] 1.48% | outcome [20] | outcome [16] | Potency [17] | Potency [4] | Potency [5] | Potency [6] | Potency [18] | Potency [8] | Potency [9] | Potency [10] | Potency [11] | outcome [12] | Potency [13] | max response [19] 1.93% | outcome [14]

CCBr
inactive: Potency [1] > 92 µM | Potency [2] | outcome [20] | outcome [16] | Potency [17] | Potency [4] | Potency [5] | Potency [6] | Potency [7] | Potency [9] | outcome [12] | max response [19] 4.52% | outcome [14]

Nc1ccc(Cc2ccc(N)cc2)cc1
inactive: Potency [1] > 92 µM | Potency [2] | caspase-3 activation [15] 2.26% | outcome [20] | outcome [3] | Potency [17] | Potency [4] | Potency [5] | Potency [6] | Potency [18] | Potency [7] | Potency [8] | Potency [9] | Potency [10] | Potency [11] | Potency [13] | max response [19] 4.75% and 4.67% | outcome [14]

O=[N+]([O-])c1ccc(Cl)cc1
inactive: Potency [1] > 92 µM | Potency [2] | caspase-3 activation [15] 1.25% | outcome [20] | outcome [3] | outcome [16] | Potency [17] | Potency [18] | Potency [7] | Potency [8] | Potency [9] | Potency [10] | Potency [11] | outcome [12] | Potency [13] | max response [19] 5.34% and 1.87% | outcome [14]
